From paper PMC4336329 (PLoS ONE, 2015)
Screen size: about 310,000 compounds; about 14,000 (4.5%) showed an effect of 50% or more. The effect is printed as a negative number. What follows is part of a selection rich in strong results, with near analogues and random picks from the rest.

Target: human ether-à-go-go-related gene (hERG) potassium channel (human, UniProt Q12809)
Experiment: primary screen, population patch clamp on CHO cells stably expressing hERG; higher = less effect of the substance
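Further: peak tail current of the secondary pulse compared with the same well before compound.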

Sequence of human ether-à-go-go-related gene (hERG) potassium channel (Q12809 whole entry, looked up): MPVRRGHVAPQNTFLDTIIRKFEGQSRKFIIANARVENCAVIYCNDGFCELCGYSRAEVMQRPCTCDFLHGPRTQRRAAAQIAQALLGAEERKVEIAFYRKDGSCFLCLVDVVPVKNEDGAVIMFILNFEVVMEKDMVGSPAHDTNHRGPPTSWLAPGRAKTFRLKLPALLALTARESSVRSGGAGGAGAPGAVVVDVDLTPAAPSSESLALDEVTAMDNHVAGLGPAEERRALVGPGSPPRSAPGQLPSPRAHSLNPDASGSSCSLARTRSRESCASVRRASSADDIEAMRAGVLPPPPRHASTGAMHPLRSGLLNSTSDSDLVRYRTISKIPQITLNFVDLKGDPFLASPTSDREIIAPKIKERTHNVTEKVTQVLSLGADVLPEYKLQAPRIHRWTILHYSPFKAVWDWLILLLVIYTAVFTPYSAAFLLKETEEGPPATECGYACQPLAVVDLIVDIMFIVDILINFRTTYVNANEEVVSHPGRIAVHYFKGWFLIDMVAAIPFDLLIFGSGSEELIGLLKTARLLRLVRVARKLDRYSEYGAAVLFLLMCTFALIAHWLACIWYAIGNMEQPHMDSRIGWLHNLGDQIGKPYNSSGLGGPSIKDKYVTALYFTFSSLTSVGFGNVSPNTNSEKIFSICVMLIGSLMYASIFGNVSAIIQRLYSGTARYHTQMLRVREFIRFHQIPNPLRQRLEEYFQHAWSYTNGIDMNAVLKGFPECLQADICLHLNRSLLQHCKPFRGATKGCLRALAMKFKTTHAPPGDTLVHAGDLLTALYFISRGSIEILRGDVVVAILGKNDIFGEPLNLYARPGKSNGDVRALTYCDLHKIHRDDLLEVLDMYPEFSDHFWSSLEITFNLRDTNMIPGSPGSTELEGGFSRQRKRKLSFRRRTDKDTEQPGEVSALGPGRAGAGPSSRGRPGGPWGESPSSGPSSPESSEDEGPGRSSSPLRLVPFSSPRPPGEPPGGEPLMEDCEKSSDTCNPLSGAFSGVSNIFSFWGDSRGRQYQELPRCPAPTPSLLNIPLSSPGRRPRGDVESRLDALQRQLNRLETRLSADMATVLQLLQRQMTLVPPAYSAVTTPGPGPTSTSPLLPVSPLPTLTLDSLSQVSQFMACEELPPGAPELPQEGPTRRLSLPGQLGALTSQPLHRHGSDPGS

Row | SMILES | hERG current change (%, negative = inhibition) at 10uM [%]
1 | CCOC(=O)C1CCN(C(=O)c2cc3c(=O)n4ccccc4nc3s2)CC1 | -6.6
2 | O=C(NNc1cccc(Cl)n1)C(F)(F)F | 17.2
3 | Cc1ccc(C(=O)N(C)CC(=O)Nc2cccc(F)c2)cc1S(=O)(=O)N1CCCCC1 | -10.5
4 | C/C(=N\NS(=O)(=O)c1cccc([N+](=O)[O-])c1)c1cc2ccccc2o1 | -2.61
5 | Br.COc1ccc(C(=O)CN2CCCCC2)cc1 | 7.07
6 | O=C(NCCSCc1ccccc1)c1ccc(C2SCC(=O)N2Cc2ccccc2)cc1 (stereo not shown) | -8.07
7 | COc1ccc(-c2csc(N(CCCN(C)C)C(=O)c3cccs3)n2)cc1.Cl | -73.9
8 | Cc1ccccc1CN1CCN(Cc2cc3ccccc3o2)CC1CCO (stereo not shown) | -6.94
9 | COc1ccc(-n2cc(CN(C)Cc3n[nH]c(=O)[nH]3)c(-c3cccc(F)c3)n2)cc1 | -15.4
10 | Cc1nn(Cc2ccccc2Cl)c2sc(C(=O)NC(C)(C)C)cc12 | 10.7
11 | CC(C)CCn1cnc2c(cnn2-c2ccc(F)cc2)c1=O | -3.95
12 | O=C(NCS(=O)(=O)c1ccccc1)c1ccccc1 | -0.415
13 | O=C(N1CCCCC1)N1CCN(S(=O)(=O)c2ccccc2)CC1 | 10.4
14 | Cc1ccc2c(CC(=O)NC3CCS(=O)(=O)C3)coc2c1C (stereo not shown) | 1.78
15 | O=C(COC(=O)CCCN1C(=O)c2ccccc2C1=O)Nc1cc(Cl)cc(Cl)c1 | -3.11
16 | Fc1ccc(-c2noc(C3CCN(Cc4cccnc4)CC3)n2)cc1 | -51.5
17 | COc1ccc(C(O)Cn2c(=N)n(CCCN(C)C)c3ccccc32)cc1.Cl (stereo not shown) | -13
18 | COC(=O)c1ccc(CN2CCN(CCCc3ccccc3)C(CCO)C2)cc1 (stereo not shown) | -64.1
19 | O=C1CC(c2ccco2)CC(O)=C1C=NCCO (stereo not shown) | 7.61
20 | Cc1ccc(S(=O)(=O)N2CCC(C(=O)N3CCN(c4ccccn4)CC3)CC2)cc1 | -19.4
21 | N#CC(C#N)=Cc1ccc(N2CCCC2)cc1 | 4.17
22 | CC(C)C(c1nnnn1Cc1ccc(F)cc1)N1CCSCC1 (stereo not shown) | -20.7

Row | SMILES | hERG current change (%, negative = inhibition) at 10uM [%]
23 | O=[N+]([O-])c1ccccc1/C=N/NC1=NCCN1 | 7.6
24 | COc1ccc(OCC(=O)N2CCN(C(=O)c3cccc(F)c3)CC2)cc1 | -7.41
25 | COc1ccc(CNC(=O)C(C)n2ccc3cc(S(=O)(=O)N4CCCCCC4)ccc32)cc1 (stereo not shown) | 1.82
26 | Cc1cccc(N2C(=O)CN(Cc3sccc3C)C2=S)c1 | -7.83
27 | O=C(O)CSc1nc2ccc(C(=O)c3ccccc3)cc2[nH]1 | 17.2
28 | CCc1ccc(Nc2n[n+](-c3ccccc3)c(-c3cc(OC)c(OC)cc3Br)s2)cc1.[Cl-] | -55
29 | CC1(C)Cc2c(C#N)c(N3CCN(C(=O)c4ccco4)CC3)nc(Cc3ccccc3)c2CO1 | -25.3
30 | O=C(CSc1nc2ccccc2[nH]1)N1CCN(c2ccccc2)CC1 | -0.235
31 | CCN(CC)S(=O)(=O)c1ccc(S(=O)(=O)N2CCC(C(=O)NC3CCN(Cc4ccccc4)CC3)CC2)cc1 | 14.8
32 | S=c1[nH]nc(COc2ccccc2)n1/N=C/c1ccncc1 | 7.06
33 | Cc1sc2c(c1C)C(O)=C(C(=O)Nc1ccccc1)S(=O)(=O)N2C | 4.91
34 | Cl.O=C(NCCCN1CCOCC1)c1c(O)c2ccccc2[nH]c1=O | -47.9
35 | Cc1ccc(-c2ccc(=O)n(CC(=O)NCc3ccco3)n2)cc1 | -10
36 | c1ccc(CCC2CCCCN2Cc2cn[nH]c2-c2cc3ccccc3o2)nc1 (stereo not shown) | -74.9
37 | CN(C)CCN(C(=O)c1ccc2c(c1)OCCO2)c1nc2ccc(Cl)cc2s1.Cl | -1.19
38 | CN(C)NC1=CC(=[N+]2CCCC2)CC(C)(C)C1.[I-] | 14.6
39 | CC(CCc1ccccc1)NC(=O)Cc1ccc(Br)cc1 (stereo not shown) | 8.87
40 | CCOC(=O)C1CCCN(Cc2ccc(OCc3ccccc3)cc2)C1.O=C(O)C(=O)O (stereo not shown) | -40.6
41 | O=C(NCCc1ccc(Cl)cc1)C1CCCN(S(=O)(=O)N2CCCCCC2)C1 (stereo not shown) | -18.7
42 | C(#Cc1ccccc1)C[N+]1(CC#Cc2ccccc2)CCCC1.[Br-] | -55.5
43 | O=C(Nc1cccc(F)c1)NC1CCN(Cc2ccccc2)CC1 | -56.4
44 | Cc1ccc(S(=O)(=O)N2CCCCC2)cc1NC(=O)Cn1ccsc1=N.Cl | -33.7

Row | SMILES | hERG current change (%, negative = inhibition) at 10uM [%]
45 | O=C(N[C@@H](Cc1ccccc1)C(=O)NC1CCCCC1)c1ccco1 | 6
46 | O=C(CC1C(=O)NCCN1CC1CCCCC1)NCc1ccc(F)cc1 (stereo not shown) | -20.3
47 | c1ccc(CCn2nnnc2C(c2cccnc2)N2CCN(c3nc4ccccc4s3)CC2)cc1 (stereo not shown) | -58.7
48 | Cc1ccc2occ(CN3CC4CC(C3)c3cccc(=O)n3C4)c(=O)c2c1 (stereo not shown) | -63.9
49 | CC(C)Cn1c(CN2C(=O)c3ccccc3C2=O)nc2ccccc2c1=O | 16.7
50 | Cc1cc(Nc2ccccc2)c2c([N+](=O)[O-])ccc(C)c2n1 | -24.7
51 | Cc1cc(C(C)(C)C)oc1C(=O)OCC(=O)NC1CCCCC1 | 0.649
52 | CN(C)CCN(C(=O)c1ccc2ccccc2c1)c1nc2ccc(Br)cc2s1.Cl | 13.2
53 | O=C(NC1CCCCCCC1)c1ccccc1O | -6.11
54 | CCOC(=O)C1CCN(C(=O)COC(=O)c2ccccc2C(=O)c2ccc(Cl)cc2)CC1 | -50.4
55 | O=C(N/N=C/C(Br)=C/c1ccccc1)c1ccncc1 | 0.715
56 | COc1ccccc1CCNC(=O)C(=O)NCC1OCCN1S(=O)(=O)c1ccc([N+](=O)[O-])cc1 (stereo not shown) | -46.7
57 | CC(CC(=O)NC1CCCCC1)S(=O)(=O)c1ccc2c(c1)CCN2C(=O)C1CC1 (stereo not shown) | 28.2
58 | CCc1cc(=O)oc2c(CN3CCN(C)CC3)c(O)ccc12 | 8.25
59 | N#Cc1cc2cc3c(cc2nc1NCCNC(=S)NCCCN1CCOCC1)OCO3 | 14.2
60 | CC(Sc1nnc(-c2cccs2)n1-c1ccccc1)C(=O)NCc1ccco1 (stereo not shown) | -79.4
61 | O=C(COc1ccc2ccccc2c1)NCCNC(=O)COc1ccc2ccccc2c1 | 17.2
62 | CN(C)c1cccc(C(=O)N2CCC(n3nccc3NC(=O)C3CCOC3)CC2)c1 (stereo not shown) | 3.5
63 | O=S(=O)(NCC(c1cccnc1)N1CCN(Cc2ccccc2)CC1)c1ccc(Cl)cc1 (stereo not shown) | -78.3
64 | CCCCOc1ccccc1P(=O)(O)CP(=O)(c1ccccc1)c1ccccc1 | -3.64
65 | O=C(Nc1ccccc1C(=O)NCc1cccnc1)c1cccc([N+](=O)[O-])c1 | -1.36
66 | O=C(Nc1cccc(S(=O)(=O)N2CCCCC2)c1)C1CCN(C(=O)c2ccc(Cl)cc2)CC1 | -31.7

Row | SMILES | hERG current change (%, negative = inhibition) at 10uM [%]
67 | CCn1c(=O)c2c(cnn2C)c2ccccc21 | 2.58
68 | CCCC(=O)Nc1ccc2c(c1)nc(CN1CCCC1)n2C | 11.7
69 | O=C(CN1CCN(C(=O)c2ccccc2)CC1)Nc1ncc(Br)cc1Br | -78.1
70 | CC(=O)N1CCc2cc(S(=O)(=O)CCC(=O)NCc3ccc(F)cc3)ccc21 | -13.8
71 | O=C(Cc1ccc(Cl)c(Cl)c1)OCC(=O)c1ccc[nH]1 | -24.9
72 | O=C(CN1C(=O)/C(=C/c2c(F)cccc2Cl)Oc2ccccc21)NCc1ccco1 | 10.9
73 | Cc1ccc(S(=O)(=O)Nc2ccc3nc(-c4cccn4C)[nH]c3c2)cc1 | -79.3
74 | CCN(CC)c1cccc(OCC(=O)N(C)CCC#N)c1 | 18.9
75 | CN(C)CCN(C(=O)c1ccc2ccccc2c1)c1nc2cc3c(cc2s1)OCCO3.Cl | 7.59
76 | O=C(COc1coc(CN2CCN(c3ccccc3)CC2)cc1=O)NC1CCCCC1 | -46.1
77 | O=C(NCCN1C(=O)S/C(=C\c2ccc(F)cc2)C1=O)C1CCN(S(=O)(=O)c2cccs2)CC1 | -7.1
78 | CCOCCCn1c(=NC(C)=O)c(C(=O)OCC)cc2c(=O)n3ccccc3nc21 | -22.9
79 | CCN(c1cccc(C)c1)C(C(=O)Nc1ccc(OC)cc1)c1cc2c(cc1[N+](=O)[O-])OCO2 (stereo not shown) | 21.1
80 | COC(C(=O)Nc1ccc(F)cc1)c1ccccc1 (stereo not shown) | -0.691
81 | Cc1ccc(N2CC(c3nc4ccccc4n3C)CC2=O)cc1 (stereo not shown) | -21.5
82 | COc1ccc(-n2cc(CN[C@H]3CCCCNC3=O)c(-c3cccc(F)c3)n2)cc1 | -64.1
83 | O=C(Nc1ncc(C(F)(F)F)cc1Cl)C1COc2ccccc2O1 (stereo not shown) | -3.76
84 | O=C(Cc1ccccc1)N1CCC(C(=O)N2CCN(c3ccc(F)cc3)CC2)CC1 | -56.6
85 | O=C(CSc1nnc(-c2ccc(Br)cc2)o1)N1CCN(C(=O)c2ccco2)CC1 | -54.6
86 | Cn1c(SCC(=O)NC2CC2)nnc1-c1ccco1 | 9.16
87 | NC(=O)c1nc(C(=O)N2CCN(c3ccccc3)CC2)c2ccccc2n1 | 2.14
88 | Cc1cccc(N2CCC(N3CCN(C4CCCCC4)C(CCO)C3)CC2)c1C (stereo not shown) | -42.7
